In all, about 5,500 compounds went through this assay and about 2,000 (36%) were called active. Not shown: some 18% with an inconclusive outcome. Cut-off read from the data, not from the text of the source: active = normalized growth mostly below about 0.91 (no sharp cut-off); inconclusive = no clear call, values can overlap the other calls; inactive = mostly above about 0.92. The list shows a part of the results.
Experiment: chemical genetic growth profiling, strain panel (AID 1159580);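 note: tested at 20 µM; growth read once vehicle control cultures reached saturation at 30 °C; 1 = growth at the plate median or of vehicle wells; lower values mean less growth of the strain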
Conditions: S. cerevisiae deletion strains, growth OD
[1] = locus YHR030C, strain SLT2, stronger effect = lower value
[2] = locus YHR079C, strain IRE1, stronger effect = lower value
[3] = locus YJL095W, strain BCK1, stronger effect = lower value
[4] = locus YJR066W, strain TOR1, stronger effect = lower value
[5] = locus YLR113W, strain HOG1, stronger effect = lower value
[6] = locus YNL183C, strain NPR1, stronger effect = lower value
[7] = locus YOR231W, strain MKK1, stronger effect = lower value
[8] = locus YPL256C, strain CLN2, stronger effect = lower value

Measured: normalized growth

CCCOc1ccc(C(=O)OCCN(CC)CC)cc1N
inactive: locus YAL021C, strain ccr4, stronger effect = lower value 0.979 | locus YAL026C, strain drs2, stronger effect = lower value 1.01 | locus YAL030W, strain snc1, stronger effect = lower value 1 | locus YBL061C, strain skt5, stronger effect = lower value 1 | locus YBR009C, strain hhf1, stronger effect = lower value 1.03 | locus YBR023C, strain chs3, stronger effect = lower value 1.02 | locus YBR171W, strain sec66, stronger effect = lower value 1.02 | locus YBR231C, strain swc5, stronger effect = lower value 1.01 | locus YBR279W, strain paf1, stronger effect = lower value 1.01 | locus YCL011C, strain gbp2, stronger effect = lower value 1 | locus YCL016C, strain dcc1, stronger effect = lower value 1 | locus YCL061C, strain MRC1, stronger effect = lower value 1 | locus YCL069W, strain vba3, stronger effect = lower value 0.999 | locus YCR088W, strain abp1, stronger effect = lower value 1.01 | locus YDL005C, strain med2, stronger effect = lower value 1.01 | locus YDL040C, strain nat1, stronger effect = lower value 1 | locus YDR001C, strain nth1, stronger effect = lower value 1 | locus YDR069C, strain doa4, stronger effect = lower value 1.01 | locus YDR137W, strain rgp1, stronger effect = lower value 1.04 | locus YDR159W, strain sac3, stronger effect = lower value 1.02 | locus YDR195W, strain ref2 0.964 | locus YDR297W, strain sur2, stronger effect = lower value 1 | locus YDR334W, strain swr1, stronger effect = lower value 0.995 | locus YDR335W, strain msn5, stronger effect = lower value 1 | locus YDR392W, strain spt3, stronger effect = lower value 1.02 | locus YEL003W, strain gim4, stronger effect = lower value 1.01 | locus YEL037C, strain rad23, stronger effect = lower value 0.979 | locus YEL061C, strain CIN8 (second series), stronger effect = lower value 1 | locus YER015W, strain faa2, stronger effect = lower value 1.03 | locus YER016W, strain bim1, stronger effect = lower value 1 | locus YER111C, strain swi4, stronger effect = lower value 0.999 | locus YER155C, strain BEM2 (second series), stronger effect = lower value 1 | locus YFR010W, strain ubp6, stronger effect = lower value 0.996 | locus YGL167C, strain pmr1, stronger effect = lower value 1.01 | locus YGL173C, strain kem1, stronger effect = lower value 1 | locus YGL227W, strain vid30, stronger effect = lower value 1 | locus YGL240W, strain doc1, stronger effect = lower value 1.02 | locus YGL253W, strain hxk2, stronger effect = lower value 1.01 | locus YHR013C, strain ard1, stronger effect = lower value 1.01 | locus YHR027C, strain rpn1, stronger effect = lower value 1 | [1] 1.05 | [2] 1.04 | locus YHR142W, strain chs7, stronger effect = lower value 0.981 | locus YJL092W, strain hpr5, stronger effect = lower value 1 | locus YJL095W, strain BCK1 (second series), stronger effect = lower value 1 | [3] 1 | locus YJL115W, strain asf1, stronger effect = lower value 1 | locus YJL129C, strain trk1, stronger effect = lower value 0.995 | locus YJL154C, strain vps35, stronger effect = lower value 1.01 | locus YJL164C, strain tpk1, stronger effect = lower value 0.999 | locus YJL166W, strain qcr8, stronger effect = lower value 1 | locus YJL187C, strain SWE1, stronger effect = lower value 1 | [4] 0.972 | locus YKL160W, strain elf1, stronger effect = lower value 0.989 | locus YKR026C, strain gcn3, stronger effect = lower value 0.984 | locus YKR091W, strain srl3, stronger effect = lower value 1 | locus YLL001W, strain dnm1, stronger effect = lower value 1.01 | locus YLL026W, stronger effect = lower value 1.01 | locus YLL041C, strain sdh2, stronger effect = lower value 0.998 | locus YLR027C, strain aat2, stronger effect = lower value 1 | [5] 0.968 | locus YLR221C, strain rsa3, stronger effect = lower value 1 | locus YLR258W, strain gsy2, stronger effect = lower value 1.01 | locus YLR262C, strain YPT6 (second series), stronger effect = lower value 1.01 | locus YLR320W, strain mms22, stronger effect = lower value 1.02 | locus YLR342W, strain FKS1, stronger effect = lower value 0.999 | locus YLR357W, strain rsc2, stronger effect = lower value 1.01 | locus YLR370C, strain arc18, stronger effect = lower value 1.01 | locus YLR384C, strain iki3, stronger effect = lower value 1 | locus YML120C, strain ndi1, stronger effect = lower value 1.01 | locus YMR058W, strain fet3, stronger effect = lower value 1.01 | locus YMR125W, strain sto1, stronger effect = lower value 1.02 | locus YMR129W, stronger effect = lower value 1.01 | locus YMR205C, strain PFK2, stronger effect = lower value 1.04 | locus YMR231W, strain pep5, stronger effect = lower value 1 | locus YNL071W, strain lat1, stronger effect = lower value 1 | [6] 0.966 | locus YNL209W, strain ssb2, stronger effect = lower value 1 | locus YNL248C, strain rpa49, stronger effect = lower value 0.971 | locus YNL322C, strain KRE1 (second series), stronger effect = lower value 1.01 | locus YNR049C, strain mso1, stronger effect = lower value 1 | locus YOR001W, strain rrp6, stronger effect = lower value 0.984 | locus YOR070C, strain gyp1, stronger effect = lower value 1.02 | locus YOR080W, strain dia2, stronger effect = lower value 1 | locus YOR083W, strain WHI5, stronger effect = lower value 0.986 | locus YOR106W, strain vam3, stronger effect = lower value 0.994 | [7] 1.03 | locus YOR265W, strain rbl2, stronger effect = lower value 1 | locus YOR270C, strain vph1, stronger effect = lower value 1.04 | locus YOR290C, strain snf2, stronger effect = lower value 1.01 | locus YPL051W, strain arl3, stronger effect = lower value 0.997 | locus YPL078C, strain atp4, stronger effect = lower value 0.98 | locus YPL106C, strain sse1, stronger effect = lower value 1.01 | locus YPL240C, strain hsp82, stronger effect = lower value 0.988 | [8] 1.02

CCCCCCCCCCOc1cc2c(=O)c(C(=O)OCC)c[nH]c2cc1OCC
inactive: [1] 1 | [2] 0.989 | [3] 0.978 | [4] 0.962 | [5] 0.942 | [6] 0.971 | [7] 0.977 | [8] 0.993

— PubChem BioAssay AID1159580 (chemical genetic matrix, 2015)
